In ChEMBL document CHEMBL3988442, “University of Dundee, Small-Polar-MMV Screening Library” (2021):

How the values were obtained:
[1] = target: T1, Aspartate--tRNA(Asp/Asn) ligase (Mycobacterium tuberculosis (strain ATCC 25618 / H37Rv)) (UniProt P9WFW3); assay: Assay for Asp RNA synthetase-1 from Mycobacterium tuberculosis; type: functional; set-up: scale not given: direction of the effect not stated beside the values; conditions: 30 µM; also: in the data most compounds retested in dose-response had high values
T1 sequence (whole entry): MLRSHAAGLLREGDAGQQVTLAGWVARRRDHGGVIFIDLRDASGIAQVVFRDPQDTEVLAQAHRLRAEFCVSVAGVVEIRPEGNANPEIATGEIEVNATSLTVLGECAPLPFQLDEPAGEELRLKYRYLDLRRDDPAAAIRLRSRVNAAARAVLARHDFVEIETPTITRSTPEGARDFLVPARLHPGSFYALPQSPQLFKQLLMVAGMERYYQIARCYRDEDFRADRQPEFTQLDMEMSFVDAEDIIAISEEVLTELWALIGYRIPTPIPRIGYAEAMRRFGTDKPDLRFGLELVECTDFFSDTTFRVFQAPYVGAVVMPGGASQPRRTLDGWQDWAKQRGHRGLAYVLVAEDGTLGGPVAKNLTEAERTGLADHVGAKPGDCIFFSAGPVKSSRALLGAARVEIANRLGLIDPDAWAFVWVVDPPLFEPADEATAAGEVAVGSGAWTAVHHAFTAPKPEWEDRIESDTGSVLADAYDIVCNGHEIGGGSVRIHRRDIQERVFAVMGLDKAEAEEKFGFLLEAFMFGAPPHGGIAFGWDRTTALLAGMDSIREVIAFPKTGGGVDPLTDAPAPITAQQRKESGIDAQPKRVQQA

[2] = target: Shiga toxin 2 (Escherichia coli O157:H7) (UniProt P09385+P09386); assay: E. coli 0.157:H7 Shiga Toxin SOP - stx2 screening assay; type: functional; set-up: scale not given: direction of the effect not stated beside the values; conditions: 30 µM

Structure (SMILES) | Percent Effect [1] [%] | Percent Effect [2] [%]
Cc1nc(CN(C)C2CCN(Cc3ccno3)C2)no1 (stereo unspecified) | -4.76 | -31.6
Cn1ncc2c1C(COCC1CC1)CN(Cc1nccs1)C2 (stereo unspecified) | 11.3 | -37.3
CCc1nnc2n1CCN(C(=O)c1ccc3[nH]cnc3c1)C2 | -2.2 | -13.3
Cn1cnc2c1CCN(CCCc1ccccc1)C2 | 1.13 | 1.04
CCN(c1ccc(C(=O)N2CCCC(C)C2)cc1)S(=O)(=O)CC (stereo unspecified) | -3.34 | -10.8
CCOc1ccccc1C(CC(=O)Nc1nc(C)cs1)NC(C)=O (stereo unspecified) | -0.233 | 30.8
O=C(NCc1nnc2n1CCCC2)N(Cc1ccccc1F)C1CC1 | -1.44 | 7.01
Cc1ccc(C)c(C(C(=O)O)N2CCCN(Cc3ccccn3)CC2)c1 (stereo unspecified) | -3.28 | 2.34
O=C(CC1CCCC1)N1CCCC(c2n[nH]c3nccnc23)C1 (stereo unspecified) | -1.74 | 19.5
Cc1cc(CC(=O)NCc2ccnc(OCC(F)(F)F)c2)no1 | -6.06 | 21
CN1CCOC(CN(C(=O)CC2CCCC2)c2nccs2)C1 (stereo unspecified) | 6.38 | 27.4
COc1ccc(C(C)=O)c(OCC(=O)NC(C)c2ccc(F)cc2)c1 (stereo unspecified) | -4.39 | -1.68
CN(C)C(=O)CCCNC(=O)C(c1cccc(F)c1)N(C)C (stereo unspecified) | -1.57 | -24.8
O=C(Nc1cccnc1)[C@H]1C[C@H]2OCC[C@H]2N(C(=O)c2ccsc2)C1 | 4.71 | -27.5
Cc1[nH]ncc1C(=O)N1CCCC(c2cc(C(F)(F)F)[nH]n2)C1 (stereo unspecified) | 0.845 | 24.8
CC(C)c1noc(C(C)N2CCN(Cc3ccccc3C#N)CC2)n1 (stereo unspecified) | -1.01 | 12.5
Cc1cc(C)n(CC2CN(Cc3nc(-c4ccoc4)no3)CCO2)n1 (stereo unspecified) | 5.71 | 28.8
O=c1ccc(-c2cccs2)nn1CN1CCN(Cc2ccccc2)CC1 | -1.1 | 9.12
CCn1cnnc1C1CCN(C(=O)c2ccccc2OC)CC1 | -4.13 | 14.1
COc1c(C2CCCN2Cc2c(C)noc2C)c(C)nn1C (stereo unspecified) | 1.48 | 6.54
COc1cccc(OCC(=O)NS(=O)(=O)c2ccc(C)s2)c1 | 1.83 | -6.18
Cc1ccccc1N1CC2(CCN(S(=O)(=O)C3CC3)C2)CC1=O (stereo unspecified) | -1.07 | -4
CC(=O)N1CCCC(Cc2cncc(Br)c2)CC1 (stereo unspecified) | -0.223 | -11
Cn1ccc(C(=O)NC2CCC23CCN(C(=O)N2CCCC2)CC3)c1 (stereo unspecified) | -3.32 | -4.99
CC(OCC(F)(F)F)C(=O)NCc1ccc(-n2cncn2)nc1 (stereo unspecified) | -3.63 | -8.85

Structure (SMILES) | Percent Effect [1] [%] | Percent Effect [2] [%]
CC(C)c1nn(C)c(N2CCOCC2)c1CNCC(=O)N(C)C | -4.92 | -14.4
COCCC(=O)N1CCC2(CC1)CC(c1ccccc1)CN(C)C2 (stereo unspecified) | -3.3 | 17.5
CC(C)C(=O)N1CCCC(c2ncncc2-c2ccncc2)C1 (stereo unspecified) | -3.04 | -34.6
CSCc1cccc(S(=O)(=O)NCCCN2CCOCC2)c1 | 13.9 | -32.1
Cc1cc(-c2nnn(CCC(N)=O)n2)ccc1F | -0.912 | -20.8
CCCNC(=O)c1ccc2c(c1)C(=O)N(CC(C)C)C2=O | 1.59 | 3.24
CC(C)Oc1cc(N2C[C@@H](C)O[C@@H](C)C2)nc(N)n1 | -0.457 | 0.94
Cc1nc(C)n(CC2CN(CC(=O)Nc3cccnc3)CCO2)n1 (stereo unspecified) | -1.48 | 2.66
CNS(=O)(=O)c1ccc(C(=O)N2CCCC2Cc2ccccc2)o1 (stereo unspecified) | -3.06 | 18.2
Cn1cnnc1C1CCCN(C(=O)c2ccc3c(c2)OCCCO3)C1 (stereo unspecified) | 0 | 1.29
O=S(=O)(c1cccs1)N1CC[C@H](O)[C@@H]1Cc1ccncc1 | -0.474 | 2.87
OCCn1nccc1C1CCN(CCCOc2ccc(F)cc2)CC1 | 1.85 | 4.26
CC(C)CCn1[nH]c(CNc2ccccc2)nc1=O | 5.27 | -8.36
Cc1ccc(C(CNCc2ccncc2)N2CCOCC2)s1 (stereo unspecified) | 2.18 | -29.8
CC(OCC1CC1)C(=O)N1CCCN(Cc2nccn2C)CC1 (stereo unspecified) | 7.9 | -20.4
Cc1ccc(C(=O)N2CCC3(CC2)CC(c2ccccc2)C(=O)N3)cn1 (stereo unspecified) | 7.75 | -10.4
CN(CC(=O)N1CCN(c2ncccn2)CC1)c1ccc(Cl)cn1 | -2 | -0.376
O=C(c1ccc[nH]1)N1CCN(CC2CCOc3ccccc3C2)CC1 (stereo unspecified) | 4.96 | -20.9
COc1cccc2c1OCC(CNC(=O)CSc1nc(N)n[nH]1)C2 (stereo unspecified) | 2.1 | 6.55
CCN(Cc1ccc(OC)c(F)c1)C(=O)c1ccc(C)[nH]c1=O | -0.589 | 30.6
OCCOCCN1CCCC1c1nc2cc(F)ccc2[nH]1 (stereo unspecified) | -5.15 | -4.14
O=C(NCC1CC1)Nc1cnc2cc(Cl)ccc2c1O | -0.223 | -0.695
Cc1cc(C)n(C2CN(CC(=O)NCC(C)(C)N3CCOCC3)C2)n1 | -2.72 | -13.3
CN(Cc1ccc(F)cc1)C(=O)CN1CCOC(Cn2cncn2)C1 (stereo unspecified) | 3.63 | -0.222
CC(C)c1noc(CN(Cc2cccs2)C2CC2)n1 | -0.416 | -48.4

Structure (SMILES) | Percent Effect [1] [%] | Percent Effect [2] [%]
CN(Cc1cccc(F)c1)S(=O)(=O)N1CCOCC1 | -3.02 | 3.45
O=C(NCc1nn(-c2ccccc2)c2c1CCC2)N1CCSCC1 | -2.32 | 34
CCc1nc(CN2CCCC(NCc3cc(C)no3)C2)no1 (stereo unspecified) | 3.46 | 9.82
CCn1c(C)nnc1CN(C)C1CCN(CCCOC)C1 (stereo unspecified) | 1.79 | 7.8
CN(C)c1ccc(CNC(=O)c2ccc(Cl)cc2F)cc1 | -7.82 | 0.494
CCN(CC(=O)NC(C)C)S(=O)(=O)N1CCC(C)C1 (stereo unspecified) | 2.41 | -3.8
COc1cc(C)nc(N2CCN(Cc3nccn3C)CC2)n1 | -1.39 | -9.36
CN1CC(=O)N(c2cccnc2)CC12CCN(C(=O)C1CCCCC1)C2 (stereo unspecified) | 6.7 | -1.32
COCCN1CCCC(c2nc3c([nH]2)CC(C)(C)CNC3=O)C1 (stereo unspecified) | 2.91 | 0.913
CC(C)N(Cc1cccc(F)c1)Cc1nc2c(cnn2C)c(=O)[nH]1 | -5.3 | -0.112
O=C(Cc1ccccc1F)N1C[C@@H]2COC[C@]2(COc2cccnc2)C1 | 6.28 | 3.35
Cc1ccc(NC2CCN(C(=O)CN(C)C3CC3)CC2)nn1 | -0.538 | -2.23
CCN(C(c1cccnc1)c1ccc2c(c1)CCO2)S(C)(=O)=O (stereo unspecified) | -3.44 | -49.4
CC(C)(C)c1nnc(CN2CCN(CC(O)c3ccccc3)CC2)o1 (stereo unspecified) | -8.31 | 10.2
Cc1cc(CNC(=O)C2CCCCN2C(=O)OC(C)(C)C)no1 (stereo unspecified) | 0.607 | 10.5
COc1cccc(CCNS(=O)(=O)c2ccc(NC(C)=O)cc2)c1 | -1.32 | -9.96
CC(NC(=O)CNCCn1cccn1)c1ccc2c(c1)OCCO2 (stereo unspecified) | -3.06 | 8.04
COc1ccc(CN2C[C@H](OCC3CCOCC3)[C@H]3COC[C@H]32)cc1 | -1.6 | 1.49
Cc1cc(C(=O)N2CC[C@H](OCC3CC3)[C@@H]2Cc2cccnc2)no1 | 1.17 | 1.88
COCC1CN(Cc2ccc(C)o2)Cc2ncn(CC3CC3)c21 (stereo unspecified) | -3.92 | -13.7
Cc1cc(C)c(OCC(=O)NS(=O)(=O)c2c(C)noc2C)c(C)c1 | -3.08 | 21.6
CC(=O)N1C[C@H](NC(=O)c2cscn2)[C@@H]2OCCC[C@@H]21 | -2.64 | 6.1
CN(C)CC1CN(Cc2ccc3c(c2)OCO3)Cc2nccn2C1 (stereo unspecified) | 9.35 | 4.74
